# A selection: hits, their analogues and other compounds. The true share with any hit is near 4%.
# TIM10 inh = TIM10 yeast growth inhibition; S. cerevisiae TIM10 strain growth, BacTiter-Glo luminescence, 24 h; actives 1.4% (n = 330,000); inhibition, % at 10 µM; AID 463195;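 active = inhibition of 40% or more at the single tested concentration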;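 also: wild-type TIM10 isogenic control strain grown at permissive 25 °C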
# NALP3 yeast inh = NALP3 inhibition in yeast; Yeast reconstituted NLRP3/ASC/caspase-1, beta-gal luminescence, 24 h; inhibition, % at 10 µM; actives 0.39% (n = 330,000);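 active = inhibition of 50% or more; inactive = inhibition below 50%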;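 also: plate controls were induced DMSO wells for no effect and uninduced yeast grown without galactose for full effect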
# tim23-1 inh = tim23-1 yeast growth inhibition. actives 1.3% (n = 330,000). inhibition, % at 20 µM. S. cerevisiae tim23-1 growth, BacTiter-Glo luminescence, 24 h;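 active = growth inhibition of the mutant yeast at or above 50%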;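 also: temperature-sensitive mutant grown at 25 °C; plate controls were DMSO-treated mutant yeast for no effect and medium wells lacking yeast for full effect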
# NALP1 yeast inh = NALP1 inhibition; S. cerevisiae NALP1/ASC/caspase-1 growth, X-gal OD620, 72 h; inhibition, % at 10 µM; actives 0.61% (n = 280,000); AID 2071; in the data active = inhibition mostly above about 24%, no sharp cut-off; inactive = mostly below about 32%
# tim10-1 inh = growth inhibitors of tim10-1 mutant yeast | S. cerevisiae tim10-1 ts strain growth, BacTiter-Glo, 24 h | inhibition, % at 20 µM | actives 2.2% (n = 330,000) | AID 463190;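 active = inhibition of at least 40%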;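 also: mutant grown at 25 °C; 0% = DMSO wells with yeast and 100% = wells holding no yeast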
# tim10-1 confirm = tim10-1 yeast growth inhibition, confirmed | shares compounds with tim10-1 inh | S. cerevisiae tim10-1 ts strain growth, BacTiter-Glo, 24 h | inhibition, % at 20 µM | actives 56% (n = 7,400) | AID 463213;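 active = inhibition of yeast growth at or above a set limit in either of two repeat tests at 20 µM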;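 also: tim10-1 mutant grown at permissive 25 °C to find synthetic lethal compounds; 0% = DMSO yeast wells and 100% = medium wells without yeast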
# An asterisk follows results filed as active; . = no result shown.
SMILES,TIM10 inh,NALP3 yeast inh,tim23-1 inh,NALP1 yeast inh,tim10-1 inh,tim10-1 confirm
Cc1c(NC2(C#N)CCCC2)c(=O)n(-c2ccccc2)n1C,-8.1,6.4,1.8,-12.5,3.2,.
N=C(N)c1ccc(/C=C/c2ccc(C(=N)N)cc2O)cc1,-21.8,15.8,38.4,6.4,55.9*,70.3*
COc1ccc(OCCCC(=O)ON=C(N)c2ccccc2C)cc1,38.6,7.4,39.0,.,44.1*,55.9*
COc1ccc(-n2ncc3c2CC(C)(C)CC3NC(=O)c2oc(C)cc2C)cc1 (centres undefined),13.7,-4.6,36.3,1.2,44.2*,10.8
OCCCNc1ncnc2scc(-c3ccc(Cl)cc3)c12,0.8,-1.0,12.4,0.7,20.2,.
O=C(/C=C/c1ccco1)N(Cc1cccc(F)c1)C1CCS(=O)(=O)C1 (centres undefined),0.4,13.7,18.7,3.6,23.5,.
COc1ccc(C(=O)c2cnc(/N=C/N(C)C)s2)cc1,27.7,-1.5,14.6,23.8,44.3*,36.5*
COc1ccccc1CNC(=O)c1ccccc1C(=O)NC(CC(C)C)C(=O)NCc1ccccc1OC (centres undefined),-0.4,6.5,5.5,6.8,8.0,.
Cc1ccccc1C1C(C#N)=C2N=C(N)c3c(sc4c3CCCCC4)N2C2=C1C(=O)CC(C)(C)C2 (centres undefined),9.5,4.7,36.9,10.1,32.5,.
COc1ccc(/C=C2\SC(N3CCCCC3)=NC2=O)cc1,30.9,34.9,46.1,-12.9,47.4*,43.5*
COC(=O)COc1ccccc1C(N)=O,-4.6,1.5,10.4,0.3,-1.7,.
CC1(C)CC(=O)C2=C(C1)Nc1ccccc1NC2c1ccc(F)cc1 (centres undefined),6.3,-1.3,4.3,14.4,-1.0,.
Cc1ccccc1NC(=S)N(Cc1ccccn1)Cc1ccccc1Cl,27.4,-2.5,36.5,13.4,44.9*,34.4*
NS(=O)(=O)c1ccc(CCNC(c2ccccc2)c2ccccc2)cc1,20.6,1.3,4.4,-5.0,13.3,.
CCCC1=C/C(=C/c2ccc(-c3ccccc3OC)o2)C(=O)O1,16.8,5.1,23.1,30.3,27.8,.
Clc1ccccc1-c1nn2c(-c3ccccn3)nnc2s1,11.5,0.0,30.4,3.3,40.2*,39.8*
CN(C)CCCN(C(=O)c1ccc2c(c1)CCCC2)c1nc2cc3c(cc2s1)OCO3,17.1,43.8,16.9,-70.4,41.5*,24.9
COc1ccc(CCNC(=O)CN2C(=O)C(=O)N(C3CCCC3)C2=O)cc1OC,5.1,-7.2,20.1,.,9.6,.
Cc1cc(C)c(C(=O)NC2CC(C)(C)Cc3c2cnn3-c2ccccc2)o1 (centres undefined),19.7,-9.7,42.1,12.3,45.0*,24.1
Cc1ccc(Cl)cc1NC(=O)Nc1c(C)n(C)n(-c2ccccc2)c1=O,-3.7,-2.1,6.4,6.5,-9.0,.
COc1ccc(N=NC2=C(O)CC(C)(C)CC2=O)c(OC)c1,3.8,7.9,14.1,3.6,20.6,.
COc1ccc(Oc2nc(-c3ccncc3)nc3ccccc23)cc1,31.7,11.3,48.4,11.3,39.4,.
Cc1ccc(S(=O)(=O)NC(=O)c2ccc(-c3ccc(-c4ccccc4)cc3)o2)c(C)c1,-0.5,-5.0,10.3,17.1,42.7*,33.2*
O=C(NC(=S)Nc1ccccc1Cl)c1csnn1,19.2,-16.3,30.8,16.9,9.9,.
Cc1cccc2c1N(CCCOc1ccc(C(C)(C)C)cc1)C(=O)C2=O,27.1,0.0,46.7,6.8,40.3*,18.6
SMILES,TIM10 inh,NALP3 yeast inh,tim23-1 inh,NALP1 yeast inh,tim10-1 inh,tim10-1 confirm
O=C(NCC(c1ccco1)N1CCN(c2ccccc2)CC1)OCc1ccccc1 (centres undefined),5.8,11.8,30.0,26.6,40.8*,23.5
COc1cc(Br)cc(/C=C/c2ccc3cccc(O)c3n2)c1O,20.5,10.5,40.6,14.9,49.2*,37.8*
CN(C)CCCN(C(=O)c1ccc(S(=O)(=O)N(C)C)cc1)c1nc2cc3c(cc2s1)OCO3,24.6,1.0,6.8,2.1,18.9,.
NNC(=O)c1cccc(COc2ccc3c(c2)CCC3)c1,25.3,23.6,47.6,35.3,46.9*,19.2
Cc1ccc2c(C)c(C(=O)N3CCN(Cc4ccc5c(c4)OCO5)CC3)oc2c1C,20.5,20.3,42.7,15.8,46.9*,8.2
Cc1cc(S(=O)(=O)N2CCN(CC(=O)N(C)Cc3ccccc3)CC2)ccc1Br,14.3,11.8,41.6,.,26.9,.
O=C(c1ccc([N+](=O)[O-])s1)N1CCc2ccccc21,18.7,13.1,-0.2,1.5,11.9,.
Cc1ccc(NC(=O)c2cccc(C(=O)Nc3ccc(C)c(C)c3)n2)cc1C,9.0,6.6,18.4,4.7,11.3,.
COc1ccc(-c2cc3cccc(OC)c3oc2=O)cc1,7.7,34.5,27.9,15.0,24.9,.
CCN(Cc1ccncc1)Cc1cn[nH]c1-c1ccc(OC)cc1F,6.7,6.5,5.9,10.0,10.2,.
O=C(Nc1cccc(C(=O)N2CCN(c3cccc(Cl)c3)CC2)c1)c1ccccc1,35.8,10.4,31.2,17.4,47.6*,37.2*
O=c1[nH]c2cc3ccccc3cc2nc1C(F)(F)F,17.0,-21.2,5.7,8.0,42.2*,-9.2
O=C(NCCc1ccc(F)cc1)c1ccc2c(=O)n3c(nc2c1)CCC3,7.4,11.6,0.3,.,4.0,.
CNc1ccc(Br)cc(C(=O)/C=C/c2cccc(OC)c2OC)c1=O,20.4,6.3,32.6,-82.8,41.7*,33.6*
CCN(CC)C(=O)Oc1ccc2c(=O)c(-c3ccccc3)coc2c1,25.1,37.5,21.2,16.1,54.1*,41.4*
COc1cc(C(C(=O)NCc2ccccc2)N(C(=O)c2snc(C(N)=O)c2N)C2CCCC2)cc(OC)c1OC (centres undefined),10.5,13.1,9.2,-3.0,0.6,.
CSCc1ccc(C(=O)NC2CC(C)(C)Cc3c2cnn3-c2ccc(F)cc2)o1 (centres undefined),24.7,3.9,38.4,-8.6,40.9*,13.2
CCOC(=O)N1CCN(C(=O)c2cn(C)c3ccc(S(=O)(=O)N(C)C4CCCCC4)cc3c2=O)CC1,-3.5,15.0,-4.1,22.6,2.7,.
CC1CC(C)CN(C(=O)C(Cc2ccccc2)NC(=O)c2ccccc2)C1 (centres undefined),2.2,4.9,21.6,.,27.9,.
CCCCNC(=S)Nc1ccc([N+](=O)[O-])cc1,23.3,37.2,21.8,48.0,50.0*,24.4
COc1ccc(/C=N/NC(=O)c2ccncc2)cc1CSc1nc2ccccc2s1,20.0,8.8,18.1,0.8,28.8,.
Cc1ccccc1C1C(C#N)=C2NC(=O)c3c(sc4c3CCCCC4)N2C2=C1C(=O)CC(C)(C)C2 (centres undefined),28.5,-0.9,47.8,-1.1,45.9*,31.8*
Cc1cc(C)nc(-n2nc(C)cc2NC(=O)c2cccc(S(=O)(=O)N(C)C)c2)n1,-6.7,18.6,-1.6,3.5,5.0,.
O=S(=O)(NCc1ccco1)c1ccc2c(c1)Cc1ccccc1-2,34.4,7.9,25.8,.,45.1*,34.8*
